The values that follow come from the OligoGym collection.
Note: reference of the scale not given here.

The target in one test is SLC28A2. Put plainly: pooled miR-30 sensor sort-seq; sequence = guide strand. The note with it: shRNA.
Sequence TTGGACAAGTCACTCTTCCGGT showed a sensor-assay potency score (higher = more potent) of -0.0512.

As to TTGGTGAAACTTGTGTTTGGGA, the sensor-assay potency score (higher = more potent) was -0.24.

In the case of ATAGTGATTTGTAAAAACCAGG, the sensor-assay potency score (higher = more potent) is -0.831.

Regarding TTGTTGTAGAATCCACAGCAGT, the sensor-assay potency score (higher = more potent) is -1.13.

Sequence ATCTTCTTGAACAATCTGGCGT returned a sensor-assay potency score (higher = more potent) of -0.838.

As for TTCTTTTTCCATGAGCTCCAGC, the sensor-assay potency score (higher = more potent) was -0.532.

In turn, TTGGGAAGGAGACACAGTCAGC registered a sensor-assay potency score (higher = more potent) of -1.18.

TTGGACAGTCTGTCCACTCTAC had a sensor-assay potency score (higher = more potent) of 0.142.

The target in another test is SLC29A1. Described as above. Conditions: shRNA.
The sequence AAATGATAACAGCACAGGCTGT displayed a sensor-assay potency score (higher = more potent) of -0.935.

As for TGAATTAATGAGCACGATCTTG, the sensor-assay potency score (higher = more potent) was -0.995.

For the sequence TTGCACAGCAGCAGCAGTGGCA, the sensor-assay potency score (higher = more potent) is -0.846.

TTGAGCTGCTGGTAGTAGCGGT had a sensor-assay potency score (higher = more potent) of 0.0578.

TAACGTTCCCAGGTGCTGCTGC registered a sensor-assay potency score (higher = more potent) of 0.232.

As to AAGACCACAGTCAGGTAGCGGC, the sensor-assay potency score (higher = more potent) is -0.976.

For the sequence TTGACCTCAACAGTCACGGCTG, the sensor-assay potency score (higher = more potent) is 0.158.

The sequence TTGTGAAATACTGAGTGGCCGT gave a sensor-assay potency score (higher = more potent) of -0.907.

TTCAAGCTTGAGCTGCTGGTAG displayed a sensor-assay potency score (higher = more potent) of 0.0487.

ATATTGAAAGTCAAGAAACAGG returned a sensor-assay potency score (higher = more potent) of -1.17.

The sequence AATGTTGCACAGCAGCAGCAGT showed a sensor-assay potency score (higher = more potent) of -1.2.

Sequence ATGATAACAGCACAGGCTGTGA registered a sensor-assay potency score (higher = more potent) of -1.06.

TTTGTATCTGTCCTGAGGCTGG returned a sensor-assay potency score (higher = more potent) of -0.764.

TTGAAGATGGCACTGAGAGAGT returned a sensor-assay potency score (higher = more potent) of -0.713.

In turn, TCCTTTGCTAATGAGGTCCAAC yielded a sensor-assay potency score (higher = more potent) of -1.65.

With ATGAAGAAGATGAACCAGGCAT, the sensor-assay potency score (higher = more potent) came to 0.328.

As to TTGCTAATGAGGTCCAACTTGG, the sensor-assay potency score (higher = more potent) was -1.11.

As for TTTCTGATAGCTCCGAGCCACT, the sensor-assay potency score (higher = more potent) is -1.47.

For TGAAACTCCAGATTCCTCTTTG, the sensor-assay potency score (higher = more potent) was -0.131.

As for TCAAGAAACAGGACACAGGAAT, the sensor-assay potency score (higher = more potent) is -0.724.

Turning to TCGAAGACCACAGTCAGGTAGC, the sensor-assay potency score (higher = more potent) was -0.552.

Regarding TTTGCTAATGAGGTCCAACTTG, the sensor-assay potency score (higher = more potent) is -0.866.

Regarding TAGGGTCATGACATTGTTGAAG, the sensor-assay potency score (higher = more potent) was -0.605.

In the next test the target is SLC29A3. Described as above. Conditions: shRNA.
TTTGCTTGCATCTCGCTGTCAG gave a sensor-assay potency score (higher = more potent) of 0.244.

On to TTTGAACATCCAGTACTCCTTG, for which the sensor-assay potency score (higher = more potent) worked out at 0.313.

TTGCATCTCGCTGTCAGCTGGA gave a sensor-assay potency score (higher = more potent) of 0.563.

TTGACATGTTGTAAACAGGAAC yielded a sensor-assay potency score (higher = more potent) of -1.02.

Regarding TTGAACATCCAGTACTCCTTGG, the sensor-assay potency score (higher = more potent) is -0.255.

Turning to TTTGTAATAACTCTAGGGCGAA, the sensor-assay potency score (higher = more potent) was -1.16.

TTGAACTGTGCTGAAAGTCGTC: the sensor-assay potency score (higher = more potent) is 0.651.

In turn, TTACAGAGCACGAAGAGGGGGA displayed a sensor-assay potency score (higher = more potent) of 0.172.

Sequence TATTTCTTCTTCAACTGTCTCA yielded a sensor-assay potency score (higher = more potent) of 0.0304.
